{"source": "PubChem BioAssay (NCATS)", "note": "Records with an inconclusive call do not appear. Where a call stands in place of a potency, no number is given. Active and inactive are the calls of the source. The call rests on the fitted dose curve; in most records, active means well fitted cell-killing curve with a large enough effect; inconclusive means small, poorly fitted or top-dose-only effect; inactive means flat fitted curve, though single readings scatter. Potency means the concentration at half of the fitted maximal effect."}
{"test": "Cellular viability qHTS for adrenocortical cancer (ACC) cell line NCI-H295R (AID 1963990); further: nearly all actives have a fitted effect of over 60% in size", "conditions": "CellTiter-Glo ATP luminescence, 48 h; series mostly up to 46.1 µM", "method_in_brief": "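IC50 and maximal efficacy derive from four-parameter logistic modelling of titration curves, with reads scaled between DMSO-only wells (0%) and doxorubicin hydrochloride (100% inhibition). Compounds spanned up to 46 uM over 48 h.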"}
{"smiles": "O=C1Nc2ccccc2C1(c1ccc(O)cc1)c1ccc(O)cc1", "Potency": "inactive"}
{"smiles": "CC1(COc2ccc(CC3SC(=O)NC3=O)cc2)CCCCC1", "note": "(stereo unspecified)", "Potency": "16.4 µM (active)"}
{"smiles": "CCCCC(CC)CN1CN(CC(CC)CCCC)CC(C)(N)C1", "note": "(stereo unspecified)", "Potency": "inactive"}
{"smiles": "Cc1nc2n(c(=O)c1CCN1CCC(C(=O)c3ccc(F)cc3)CC1)CCS2", "Potency": "inactive"}
{"smiles": "CC(=O)NCC(=O)N1[C@@H]2CC[C@H]1c1ccc(Nc3ncc(C(F)(F)F)c(NC4CCC4)n3)cc12", "Potency": "4.47 µM (active)"}
{"smiles": "Cc1c2oc3c(C)ccc(C(=O)N[C@@H]4C(=O)N[C@H](C(C)C)C(=O)N5CCC[C@H]5C(=O)N(C)CC(=O)N(C)[C@@H](C(C)C)C(=O)O[C@@H]4C)c3nc-2c(C(=O)N[C@@H]2C(=O)N[C@H](C(C)C)C(=O)N3CCC[C@H]3C(=O)N(C)CC(=O)N(C)[C@@H](C(C)C)C(=O)O[C@@H]2C)c(N)c1=O", "Potency": "0.0517 µM (active)"}
{"smiles": "CCc1cc(Nc2nccc(-c3c(-c4ccc(OC)c(C(=O)Nc5c(F)cccc5F)c4)nc4ccccn34)n2)c(OC)cc1N1CCC(N2CCN(S(C)(=O)=O)CC2)CC1", "Potency": "inactive"}
{"smiles": "COc1ccc(S(=O)(=O)NCc2ccc(C(=O)NCCc3ccc(Cl)cn3)cc2)cc1", "Potency": "inactive"}
{"smiles": "Cc1cc(O)c2ccccc2c1O", "Potency": "20.6 µM (active)"}
{"smiles": "O=C1NC(=O)/C(=C/c2ccc3nccnc3c2)S1", "Potency": "inactive"}
{"smiles": "O=C(CCBr)N1CCN(C(=O)CCBr)CC1", "Potency": "inactive"}
{"smiles": "Cc1c(Cl)cccc1S(=O)(=O)Nc1nc(CCN2CCOCC2=O)cs1", "Potency": "inactive"}
{"smiles": "CCCCOc1cc(C(=O)NCCN(CC)CC)c2ccccc2n1", "Potency": "20.6 µM (active)"}
{"smiles": "O=C(c1ccc(F)cc1)C1CCN(CCn2c(=S)[nH]c3ccccc3c2=O)CC1", "Potency": "inactive"}
{"smiles": "O=C(CCCN1CCC(O)(c2ccc(Br)cc2)CC1)c1ccc(F)cc1", "Potency": "inactive"}
{"smiles": "CC(C)NC[C@@H](O)COc1cccc2ccccc12", "Potency": "inactive"}
{"smiles": "Nc1ccc2c(c1)CN1C(=O)c3ccccc3C1=N2", "Potency": "inactive"}
{"smiles": "CCC(=O)Oc1ccc2c(c1)CC[C@@H]1[C@@H]2CC[C@@]2(C)[C@H]1C[C@@H](OC(=O)CC)[C@@H]2OC(=O)CC", "Potency": "inactive"}
{"smiles": "OCCN1CCN(CCCN2c3ccccc3C=Cc3ccccc32)CC1", "Potency": "inactive"}
{"smiles": "O=C(CCCN1CCN(c2ccccn2)CC1)c1ccc(F)cc1", "Potency": "inactive"}
{"smiles": "N[C@H](C(=O)O)[C@@H](O)c1ccc(O)c(O)c1", "Potency": "inactive"}
{"smiles": "CCN(CC)CCCN(c1ccccc1)C1Cc2ccccc2C1", "Potency": "25.9 µM (active)"}
{"smiles": "CN(C(=O)CCCOc1ccc2[nH]c(=O)ccc2c1)C1CCCCC1", "Potency": "inactive"}
{"smiles": "CC#CC(=O)N1CCC[C@H]1c1nc(-c2ccc(C(=O)Nc3ccccn3)cc2)c2c(N)nccn12", "Potency": "inactive"}
{"smiles": "O=C(Nc1ccccc1)OCC(CN1CCCCC1)OC(=O)Nc1ccccc1", "note": "(stereo unspecified)", "Potency": "23.1 µM (active)"}
{"smiles": "CN1C(=O)[C@@H](NC(=O)c2cc(Cc3ccccc3)on2)COc2ccccc21", "Potency": "inactive"}
